From PubChem BioAssay (NCI) come the findings set out here.

About 79,000 compounds went through this panel and 15% of them were active in at least one assay; those are over-represented in the sample as a whole. Values without a mark were called inactive. The source made the active and inactive calls. Rule as the data show it: active = growth inhibition above about 70%; inactive = the rest.

Assay [1] is described as follows: NCI Yeast Anticancer Drug Screen. Data for the rad50 strain (AID 155).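 Also: 0% = growth of vehicle-only cultures of the same strain.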 To be noted: S. cerevisiae rad50 strain growth inhibition, hits give high values. The gist of the method: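 DNA repair mutant yeast, compound exposure, growth read-out; inhibition is taken relative to vehicle.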
The nature of assay [2]: NCI Yeast Anticancer Drug Screen. Data for the mec2-1 strain (AID 157). To be noted: S. cerevisiae mec2-1 strain, hits give high values. The gist of the method: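 Using mec2-1 yeast: add compound, measure growth, express inhibition versus vehicle-treated cultures.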
The nature of assay [3]: NCI Yeast Anticancer Drug Screen. Data for the sgs1 mgt1 strain (AID 161).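 Also: 0% = growth of cultures given vehicle only.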 To be noted: S. cerevisiae sgs1 mgt1 strain, hits give high values. A digest of the protocol: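 Percent growth inhibition was derived by comparing compound-exposed mutant yeast with vehicle-exposed cultures. The strain carries alterations in DNA damage repair.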
Assay [4] in a line: NCI Yeast Anticancer Drug Screen. Data for the cln2 rad14 strain (AID 165).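 Also: 0% = growth equal to vehicle treated cultures.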 To be noted: S. cerevisiae cln2 rad14 strain, hits give high values. A digest of the protocol:
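Yeast strain cln2 rad14, bearing defects in cell cycle control and DNA repair, serves as the test system; values reflect growth inhibition compared with vehicle.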

Assay [5] is described as follows: NCI Yeast Anticancer Drug Screen. Data for the bub3 strain (AID 167). As to conditions: S. cerevisiae bub3 mutant strain, hits give high values. The gist of the method:
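In this screen, a yeast mutant lacking normal mitotic checkpoint function is challenged with compound. Relative growth versus vehicle gives the inhibition value.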

A short description of assay [6]: NCI Yeast Anticancer Drug Screen. Data for the mlh1 rad18 strain (AID 175). As to conditions: S. cerevisiae mlh1 rad18 strain growth inhibition, hits give high values. A digest of the protocol: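 Steps: expose repair-defective yeast to compound; measure growth; express inhibition against vehicle-treated controls.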
[7] abbreviates: at 5.0 µM (retest, dose inferred, filed as 0.5).
Where [8] appears, read: at 50.0 µM (retest, dose inferred, filed as 5.0).

Turning to `O=C(Nc1ccc(Cl)cc1)Nc1cc(Cl)ccc1O`, the growth inhibition was -2% in assay [1] (setting [7]); 22% in assay [1] (setting [8]); 93% (active) in assay [1] (at 50.0 µM); 0% in assay [2] (setting [7]); 35% in assay [2] (setting [8]); 96.2% (active) in assay [2] (at 50.0 µM). Further, the growth inhibition is -1% in assay [3] (setting [7]); 28% in assay [3] (setting [8]); 90.3% (active) in assay [3] (at 50.0 µM); -8% in assay [4] (setting [7]); 27% in assay [4] (setting [8]); 94% (active) in assay [4] (at 50.0 µM). Further, the growth inhibition in assay [5] (setting [7]) is -4%; in assay [5] (setting [8]) it was 19%; in assay [5] (at 50.0 µM), 96.5% (active); in assay [6] (setting [7]), -3%; in assay [6] (setting [8]) it was 30%; in assay [6] (at 50.0 µM) it was 97.5% (active).

In the case of `O[Si](O)(c1ccccc1)c1ccccc1`, the growth inhibition is 13% in assay [1] (setting [7]); 92% (active) in assay [1] (setting [8]); 96.2% (active) in assay [1] (at 50.0 µM); 7% in assay [2] (setting [7]); 92% (active) in assay [2] (setting [8]); 93% (active) in assay [2] (at 50.0 µM). Besides, the growth inhibition in assay [3] (setting [7]) was 10%; in assay [3] (setting [8]) it was 92% (active); in assay [3] (at 50.0 µM), 95.8% (active); in assay [4] (setting [7]), 0%; in assay [4] (setting [8]) it was 88% (active); in assay [4] (at 50.0 µM), 90.2% (active). The growth inhibition in assay [5] (setting [7]) is -2%; in assay [5] (setting [8]), 94% (active); in assay [5] (at 50.0 µM) it was 95.6% (active); in assay [6] (setting [7]), 12%; in assay [6] (setting [8]), 95% (active); in assay [6] (at 50.0 µM), 95.8% (active).

For the compound `CCCC1c2ccc(O)cc2CC1c1ccc(O)cc1` (configuration not stated), the growth inhibition in assay [1] (setting [7]) was -1%; in assay [1] (setting [8]), 99% (active); in assay [1] (at 50.0 µM) it was 99.2% (active); in assay [2] (setting [7]), -4%; in assay [2] (setting [8]), 99% (active); in assay [2] (at 50.0 µM) it was 99.4% (active). For the same compound, the growth inhibition is -3% in assay [3] (setting [7]); 99% (active) in assay [3] (setting [8]); 99.5% (active) in assay [3] (at 50.0 µM); 11% in assay [4] (setting [7]); 99% (active) in assay [4] (setting [8]); 52.4% in assay [4] (at 50.0 µM). Moreover, the growth inhibition was -1% in assay [5] (setting [7]); 99% (active) in assay [5] (setting [8]); 98.7% (active) in assay [5] (at 50.0 µM); 1% in assay [6] (setting [7]); 99% (active) in assay [6] (setting [8]); 98.5% (active) in assay [6] (at 50.0 µM).

As for `O=c1oc2ccccc2c(O)c1/C=N/C(=S)Nc1ccccc1`, the growth inhibition in assay [1] (setting [7]) was 13%; in assay [1] (setting [8]), 93% (active); in assay [1] (at 50.0 µM), 71% (active); in assay [2] (setting [7]) it was -3%; in assay [2] (setting [8]) it was 87% (active); in assay [2] (at 50.0 µM), 34.5%. The growth inhibition in assay [3] (setting [7]) was 6%; in assay [3] (setting [8]), 88% (active); in assay [3] (at 50.0 µM), 18.5%; in assay [4] (setting [7]), 0%; in assay [4] (setting [8]) it was 32%; in assay [4] (at 50.0 µM), 20.8%. For the same compound, the growth inhibition in assay [5] (setting [7]) was 12%; in assay [5] (setting [8]), 92% (active); in assay [5] (at 50.0 µM), 46.9%; in assay [6] (setting [7]), 9%; in assay [6] (setting [8]) it was 97% (active); in assay [6] (at 50.0 µM) it was 76% (active).

As to `Oc1ccc(N(Cc2ccccc2)Cc2ccccc2)cc1`, the growth inhibition is 4% in assay [1] (setting [7]); 47% in assay [1] (setting [8]); 98.2% (active) in assay [1] (at 50.0 µM); 4% in assay [2] (setting [7]); 58% in assay [2] (setting [8]); 97.9% (active) in assay [2] (at 50.0 µM). The growth inhibition in assay [3] (setting [7]) was 6%; in assay [3] (setting [8]), 40%; in assay [3] (at 50.0 µM), 98.4% (active); in assay [4] (setting [7]), 0%; in assay [4] (setting [8]) it was 93% (active); in assay [4] (at 50.0 µM), 97.7% (active). Further, the growth inhibition in assay [5] (setting [7]) was 7%; in assay [5] (setting [8]), 89% (active); in assay [5] (at 50.0 µM) it was 97.6% (active); in assay [6] (setting [7]) it was 6%; in assay [6] (setting [8]), 69%; in assay [6] (at 50.0 µM) it was 97.3% (active).

On to `CSC(=N)N1N=C2/C(=C/c3ccccc3)CCC[C@H]2[C@H]1c1ccccc1`, for which the growth inhibition in assay [1] (setting [7]) was -17%; in assay [1] (setting [8]) it was -14%; in assay [1] (at 50.0 µM), 21.4%; in assay [2] (setting [7]) it was -7%; in assay [2] (setting [8]) it was -2%; in assay [2] (at 50.0 µM) it was -6.7%. Also, the growth inhibition is -13% in assay [3] (setting [7]); 13% in assay [3] (setting [8]); 40.7% in assay [3] (at 50.0 µM); -35% in assay [4] (setting [7]); 5% in assay [4] (setting [8]); -14.8% in assay [4] (at 50.0 µM). The growth inhibition was -3% in assay [5] (setting [7]); 5% in assay [5] (setting [8]); 4.45% in assay [5] (at 50.0 µM); -10% in assay [6] (setting [7]); 29% in assay [6] (setting [8]); 27.9% in assay [6] (at 50.0 µM).

For the compound `COc1ccc(C(=O)Cn2c(C(C)=O)nc3ccccc32)cc1`, the growth inhibition in assay [1] (setting [7]) is 26%; in assay [1] (setting [8]), 66%; in assay [1] (at 50.0 µM), -23.6%; in assay [2] (setting [7]) it was 18%; in assay [2] (setting [8]), 36%; in assay [2] (at 50.0 µM) it was -21.1%. Besides, the growth inhibition in assay [3] (setting [7]) was 36%; in assay [3] (setting [8]) it was 73% (active); in assay [3] (at 50.0 µM) it was -14.5%; in assay [4] (setting [7]), 6%; in assay [4] (setting [8]), 32%; in assay [4] (at 50.0 µM) it was 4%. Further, the growth inhibition in assay [5] (setting [7]) is 31%; in assay [5] (setting [8]), 36%; in assay [5] (at 50.0 µM) it was -32.6%; in assay [6] (setting [7]) it was 28%; in assay [6] (setting [8]) it was 52%; in assay [6] (at 50.0 µM), -43.2%.

On to `Cc1cc[c]([Sn]([Cl])([O][Sn]([Cl])([c]2ccc(C)cc2)[c]2ccc(C)cc2)[c]2ccc(C)cc2)cc1`, for which the growth inhibition was 17% in assay [1] (setting [7]); 57% in assay [1] (setting [8]); 84.7% (active) in assay [1] (at 50.0 µM); 15% in assay [2] (setting [7]); 55% in assay [2] (setting [8]); 89.2% (active) in assay [2] (at 50.0 µM). The growth inhibition in assay [3] (setting [7]) is 29%; in assay [3] (setting [8]), 63%; in assay [3] (at 50.0 µM), 85.8% (active); in assay [4] (setting [7]), 2%; in assay [4] (setting [8]) it was 35%; in assay [4] (at 50.0 µM), 83.1% (active). Further, the growth inhibition in assay [5] (setting [7]) is 16%; in assay [5] (setting [8]), 67%; in assay [5] (at 50.0 µM) it was 86.7% (active); in assay [6] (setting [7]), 26%; in assay [6] (setting [8]), 54%; in assay [6] (at 50.0 µM), 91.3% (active).

Regarding `CCCCCCCCCc1ccc(O)c(Cl)c1`, the growth inhibition was -28% in assay [1] (setting [7]); 94% (active) in assay [1] (setting [8]); 99.7% (active) in assay [1] (at 50.0 µM); -3% in assay [2] (setting [7]); 90% (active) in assay [2] (setting [8]); 99.8% (active) in assay [2] (at 50.0 µM). Besides, the growth inhibition is -2% in assay [3] (setting [7]); 99% (active) in assay [3] (setting [8]); 99.2% (active) in assay [3] (at 50.0 µM); -12% in assay [4] (setting [7]); 97% (active) in assay [4] (setting [8]); 99.5% (active) in assay [4] (at 50.0 µM). In addition, the growth inhibition in assay [5] (setting [7]) was -1%; in assay [5] (setting [8]) it was 86% (active); in assay [5] (at 50.0 µM), 99.4% (active); in assay [6] (setting [7]) it was -9%; in assay [6] (setting [8]), 99% (active); in assay [6] (at 50.0 µM), 99.5% (active).
